uPA surface inh = inhibitors of cell surface uPA generation | cell surface uPA generation assay, qHTS | Potency, µM (highest dose often 38.3 µM), inactives show at the top dose activity change, negative = inhibition, actives largely listed as inhibitors | 330,000 tested, 0.31% active; active = well fitted inhibition curve with a large enough effect; inconclusive = small, poorly fitted or top-dose-only effect; inactive = no such curve, though single readings can be large or run the other way; tested in mouse RAW 264.7 cells; also: potency is read from the fitted curve at half-maximal effect; % is scaled to controls: 0 for no effect and ±100 for the full control effect; nearly all actives have a fitted effect of over 55% in size
RORgamma inh = blocks mouse ROR gamma transcriptional activity | Drosophila S2 Gal4-RORgamma UAS-luciferase reporter, 20 h | P51450 | Potency, µM (titrated, usually from 53.6 µM), for inactives: at the top dose activity change, negative = inhibition, actives largely listed as inhibitors | 310,000 tested, 5.4% active; also: potency is read from the fitted curve at half-maximal effect; % is scaled to controls: 0 for no effect and ±100 for the full control effect; nearly all actives have a fitted effect of over 60% in size
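Luminescence from a UAS-regulated Photinus luciferase reporter in stably transfected Drosophila Schneider cells is measured; decreased signal marks ROR gamma inhibition. Fusion expression is induced by 700 uM copper sulfate for 20 hr.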
TRPV1 ag = agonists of human vanilloid receptor 1 (TRPV1). Q8NER1. TRPV1-expressing cells, Fluo-8 calcium influx, agonist mode. activation, % at 8.33 µM. 320,000 tested, 0.19% active; in the data active = activation above about 80%; inconclusive = between about 30% and that limit; also: 0% is about no effect
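TRPV1-expressing cells were cultured overnight at 35.5C and loaded with Fluo-8 calcium dye for 40 to 90 min at room temperature. After a 10 s baseline, compound was added and calcium influx was read kinetically for 3 min (ex 480/em 520 nm).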
Gal4-VP16 FLuc = inhibits Gal4-VP16 luciferase reporter, ROR gamma counter-screen | Drosophila S2 Gal4-VP16 UAS-luciferase, luminescence, 20 h | Potency, µM (highest dose often 53.6 µM), inactives show at the highest dose activity, negative = inhibition, hits mostly inhibitors | 310,000 tested, 3.5% active | AID 2546;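 also: Gal4-VP16 expression switched on by copper sulfate through the metallothionein promoter; potency is read from the fitted curve at half-maximal effect; % is scaled to controls: 0 for no effect and ±100 for the full control effect; nearly all actives have a fitted effect of over 50% in size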
TRPV1 PAM = enhances activation of the human vanilloid receptor TRPV1; TRPV1-expressing cells, Fluo-8 calcium influx, capsaicin EC20 potentiation; potentiation, % at 8.33 µM; 320,000 tested, 0.02% active; in the data active = potentiation above about 80%; inconclusive = between about 30% and that limit; also: 0% is about no effect
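Cells expressing TRPV1 were dye-loaded with Fluo-8 and read kinetically: 10 s baseline, 3 min after compound (agonist portion), then 2 min after EC20 capsaicin (allosteric enhancer portion). Calcium-bound dye fluorescence at 480/520 nm.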
Starred values were filed as active, the others as inactive; [ ] = another dose, or the depositor's remark. This is a sample that favours compounds with a hit; in the whole collection about 5.8% have one here. Unless noted, calls follow the shape of the dose curve; as a rule, active = well fitted curve in the direction sought with a large enough effect; inconclusive = small, poorly fitted or top-dose-only effect, or another doubt; inactive = no such curve, though single readings can be large; an effect the other way counts as inactive or inconclusive.

Screening Cc1ccc2c(c1)N=C(c1ccccc1)CC(C(Cl)Cl)=N2 returned uPA surface inh -14%, RORgamma inh 11µM*, TRPV1 ag inconclusive, Gal4-VP16 FLuc inconclusive and TRPV1 PAM -11.
For O=C(N/N=C/c1ccccn1)c1ccco1 the results were uPA surface inh 3%, RORgamma inh -18%, TRPV1 ag 2, Gal4-VP16 FLuc -9% and TRPV1 PAM 3.
Screening NC(=O)c1ccc(NC(=O)CSc2nnc(-c3ccccn3)n2N)cc1 returned uPA surface inh 16%, RORgamma inh 11%, TRPV1 ag 3, Gal4-VP16 FLuc 7% and TRPV1 PAM 2.
For COc1ccc2c(c1[N+](=O)[O-])CCC/C2=N/OC(=O)c1cccc2ccccc12 the results were uPA surface inh 3%, RORgamma inh -23%, TRPV1 ag 11, Gal4-VP16 FLuc 14µM* and TRPV1 PAM -1.
Screening Cn1ncc(Cl)c1C(=O)N1CCN(C23CC4CC(CC(C4)C2)C3)CC1 returned uPA surface inh -4%, RORgamma inh 15%, TRPV1 ag 5, Gal4-VP16 FLuc -1% and TRPV1 PAM -12.
Screening S=C(NCc1ccc2c(c1)OCO2)NCc1ccc2c(c1)OCO2 returned uPA surface inh -3%, RORgamma inh 16µM*, TRPV1 ag inconclusive, Gal4-VP16 FLuc inconclusive and TRPV1 PAM -1.
Screening CN(C)C(=O)CCCc1nc(-c2ccc(Cl)cc2)no1 returned RORgamma inh -5%, TRPV1 ag 15, Gal4-VP16 FLuc 0% and TRPV1 PAM -25.
Screening CC(C)NC(=O)c1ccc2c(=O)n(CC3CCCO3)c(=S)[nH]c2c1 (stereo unspecified) returned uPA surface inh 3%, RORgamma inh 33%, TRPV1 ag -8, Gal4-VP16 FLuc -6%[10 µM] and TRPV1 PAM 143*.
For Cc1ccccc1NC(=S)NCCSc1ccc(Cl)cc1 the results were uPA surface inh 1%, RORgamma inh 2.2µM*, TRPV1 ag inconclusive, Gal4-VP16 FLuc inconclusive and TRPV1 PAM -11.
`Cc1onc(-c2ccccc2Cl)c1C(=O)NC(=S)NCCc1ccccc1` gave uPA surface inh 3%, RORgamma inh 10µM*, TRPV1 ag 12, Gal4-VP16 FLuc 20µM* and TRPV1 PAM -1.
For COCC(C)NC(=O)NC1(C(F)(F)F)Oc2ccc(Cl)cc2O1 (stereo unspecified) the results were uPA surface inh -8%, RORgamma inh 10µM*, TRPV1 ag -1, Gal4-VP16 FLuc 11µM* and TRPV1 PAM 6.
`CCCCCC/C(C)=C1/SC(=S)NC1=O` gave uPA surface inh -4%, RORgamma inh 16µM*, TRPV1 ag -1, Gal4-VP16 FLuc -19% and TRPV1 PAM -6.
Screening CCCCNC(=O)CCc1c(C)nc2c(c(C)nn2-c2ccccc2)c1C returned uPA surface inh 4%, RORgamma inh 17%, TRPV1 ag 94*, Gal4-VP16 FLuc -4% and TRPV1 PAM -1.
For Cc1cc(C)n(-c2ncc(C#N)cn2)n1 the results were uPA surface inh 2%, RORgamma inh -2%, TRPV1 ag 3, Gal4-VP16 FLuc 6% and TRPV1 PAM inconclusive.
`COc1cc2[nH]c(=S)nc(NCCCOC(C)C)c2cc1OC` gave uPA surface inh 0%, RORgamma inh 16µM*, TRPV1 ag -6, Gal4-VP16 FLuc inconclusive and TRPV1 PAM 20.
For Cc1cc(C)c2nc(-c3cccnc3)cc(C(=O)NC(C)c3cnn(C)c3C)c2c1 (stereo unspecified) the results were uPA surface inh -11%, RORgamma inh -1%, TRPV1 ag -3, Gal4-VP16 FLuc 4% and TRPV1 PAM 22.
CC(C)NC(=O)CC1(C(=O)NCc2ccc(Cl)cc2)CCCC1 was read as uPA surface inh -3%, RORgamma inh -9%, TRPV1 ag 1, Gal4-VP16 FLuc 6% and TRPV1 PAM -1.
`COc1ccccc1NC(=S)Nc1ccccn1` gave uPA surface inh 2%, RORgamma inh 1.6µM*, TRPV1 ag 1, Gal4-VP16 FLuc 3.5µM* and TRPV1 PAM 13.
Screening CCOC(=O)c1cc(-c2ccccc2)nc2c1c(C)nn2-c1ccccn1 returned uPA surface inh 2%, RORgamma inh 4µM*, TRPV1 ag inconclusive, Gal4-VP16 FLuc 11µM* and TRPV1 PAM -12.
For Cc1ccc(-n2c(Cc3noc4ccccc34)n[nH]c2=S)cc1 the results were uPA surface inh 1%, RORgamma inh -7%, TRPV1 ag -10, Gal4-VP16 FLuc -27% and TRPV1 PAM 0.
`COc1cccc(-c2nnc(NC(=O)c3ccccc3Br)o2)c1` gave uPA surface inh inconclusive, RORgamma inh 5µM*, TRPV1 ag -2, Gal4-VP16 FLuc 3.2µM* and TRPV1 PAM 13.
NC(=S)N=Nc1ccc(O)cc1 was read as uPA surface inh -3%.
`COc1cccc(CC(=O)OCC(=O)Nc2nnc(-c3ccccc3)o2)c1` gave uPA surface inh 3%, TRPV1 ag -1 and TRPV1 PAM 17.
`C/C(=N\NC(=O)c1ccccc1F)c1ccc(C#N)cc1` gave uPA surface inh -8%, RORgamma inh 15%, TRPV1 ag 2, Gal4-VP16 FLuc -17% and TRPV1 PAM -1.
`COc1ccc(-n2c(=O)cnc3cnc(N4CCN(C)CC4)nc32)cc1` gave RORgamma inh -13% and Gal4-VP16 FLuc -3%.
For COCCN=C1NC(=O)C(CC(=O)Nc2cccc(Cl)c2C)S1 (stereo unspecified) the results were uPA surface inh 3%, RORgamma inh 13%, TRPV1 ag 5, Gal4-VP16 FLuc 3% and TRPV1 PAM -2.
C=CCc1ccc(OCCOCCN(C)C)c(OC)c1 was read as uPA surface inh 0%, RORgamma inh -2%, TRPV1 ag 0, Gal4-VP16 FLuc 2% and TRPV1 PAM 8.
Screening CCCCC(=O)Nc1cc(C(=O)NCCc2ccccc2)ccc1Cl returned uPA surface inh 10%, RORgamma inh 6%, TRPV1 ag -2, Gal4-VP16 FLuc -25% and TRPV1 PAM 6.
For Fc1ccc(NC(=S)NN2CCOCC2)cc1Cl the results were uPA surface inh -5%, RORgamma inh 2.8µM*, TRPV1 ag 1, Gal4-VP16 FLuc inconclusive and TRPV1 PAM 3.
Screening O=C(O)CCc1nn2c3ccccc3nc2n(-c2ccccc2)c1=O returned uPA surface inh 4%, RORgamma inh 11µM*, TRPV1 ag 1, Gal4-VP16 FLuc -6% and TRPV1 PAM -5.

High-throughput results: PubChem, National Center for Advancing Translational Sciences (NCATS)
